# The supplement of paper PMC4466140
# B1: unnamed (peptide)
# chain: KIRRSSLMIPNPQQF
# B2: unnamed (peptide)
# chain: NILKRRPLKLEAPSK
# Columns and labels:
# Assay in all cases: SPOT peptide array binding signal intensity (averaged, normalized) (arbitrary units (background-subtracted, floor 0; scale differs between SH3 domains)); higher = stronger binding of the SH3 domain to the peptide
# AgAbp1 = molecular target: AgAbp1
# Description: (§1)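 GST-tagged SH3 domains from S. cerevisiae (Sc), A. gossypii (Ag), C. albicans (Ca) and S. pombe (Sp) were incubated at 10 ug/ml overnight at 4 C on cellulose SPOT membranes carrying 292 synthetic 15-mer peptides mined from the S. cerevisiae proteome (cysteines replaced by serines). Binding was detected with anti-GST antibody, HRP secondary and chemiluminescence, quantified with Genespotter, and reported as normalized spot intensities averaged over biological replicates.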
# AgBbc1 = molecular target: AgBbc1
# Description: as §1
# AgBem1-D1 = molecular target: AgBem1-D1
# Description: as §1
# AgBzz1-D1 = molecular target: AgBzz1-D1
# Description: as §1
# AgBzz1-D2 = molecular target: AgBzz1-D2
# Description: as §1
# AgCyk3 = molecular target: AgCyk3
# Description: as §1
# AgFus1 = molecular target: AgFus1
# Description: as §1
# AgHof1 = molecular target: AgHof1
# Description: as §1
# AgHse1 = molecular target: AgHse1
# Description: as §1
# AgLsb1 = molecular target: AgLsb1
# Description: as §1
# AgLsb4 = molecular target: AgLsb4
# Description: as §1
# AgMyo5 = molecular target: AgMyo5
# Description: as §1
# AgNbp2 = molecular target: AgNbp2
# Description: as §1
# AgRvs167 = molecular target: AgRvs167
# Description: as §1
# AgSho1 = molecular target: AgSho1
# Description: as §1
# AgSla1-D1-D2 = molecular target: AgSla1-D1-D2
# Description: as §1
# AgSla1-D3 = molecular target: AgSla1-D3
# Description: as §1
# CaAbp1-D1 = molecular target: CaAbp1-D1
# Description: as §1
# CaAbp1-D2 = molecular target: CaAbp1-D2
# Description: as §1
# CaBbc1 = molecular target: CaBbc1
# Description: as §1
# CaBem1-D1 = molecular target: CaBem1-D1
# Description: as §1
# CaBzz1-D1 = molecular target: CaBzz1-D1
# Description: as §1
# CaBzz1-D2 = molecular target: CaBzz1-D2
# Description: as §1
# CaCyk3 = molecular target: CaCyk3
# Description: as §1
# CaFus1 = molecular target: CaFus1
# Description: as §1
# CaHof1 = molecular target: CaHof1
# Description: as §1
# CaHse1 = molecular target: CaHse1
# Description: as §1
# CaLsb1 = molecular target: CaLsb1
# Description: as §1
# CaLsb4 = molecular target: CaLsb4
# Description: as §1
# CaMyo5 = molecular target: CaMyo5
# Description: as §1
# CaNbp2 = molecular target: CaNbp2
# Description: as §1
# CaRvs167 = molecular target: CaRvs167
# Description: as §1
# CaRvs167-3 = molecular target: CaRvs167-3
# Description: as §1
# CaSho1 = molecular target: CaSho1
# Description: as §1
# CaSla1-D1-D2 = molecular target: CaSla1-D1-D2
# Description: as §1
# CaSla1-D3 = molecular target: CaSla1-D3
# Description: as §1
# ScAbp1 = molecular target: ScAbp1
# Description: as §1
# ScBbc1 = molecular target: ScBbc1
# Description: as §1
# ScBem1-D1 = molecular target: ScBem1-D1
# Description: as §1
# ScBzz1-D1 = molecular target: ScBzz1-D1
# Description: as §1
# ScBzz1-D2 = molecular target: ScBzz1-D2
# Description: as §1
# ScCyk3 = molecular target: ScCyk3
# Description: as §1
# ScFus1 = molecular target: ScFus1
# Description: as §1
# ScHof1 = molecular target: ScHof1
# Description: as §1
# ScHse1 = molecular target: ScHse1
# Description: as §1
# ScLsb1 = molecular target: ScLsb1
# Description: as §1
# ScLsb2 = molecular target: ScLsb2
# Description: as §1
# ScLsb3 = molecular target: ScLsb3
# Description: as §1
# ScLsb4 = molecular target: ScLsb4
# Description: as §1
# ScMyo3 = molecular target: ScMyo3
# Description: as §1
# ScMyo5 = molecular target: ScMyo5
# Description: as §1
# ScNbp2 = molecular target: ScNbp2
# Description: as §1
# ScPex13 = molecular target: ScPex13
# Description: as §1
# ScRvs167 = molecular target: ScRvs167
# Description: as §1
# ScSho1 = molecular target: ScSho1
# Description: as §1
# ScSla1-D1-D2 = molecular target: ScSla1-D1-D2
# Description: as §1
# ScSla1-D3 = molecular target: ScSla1-D3
# Description: as §1
# SpAbp1-D1 = molecular target: SpAbp1-D1
# Description: as §1
# SpBbc1 = molecular target: SpBbc1
# Description: as §1
# SpBzz1-D1 = molecular target: SpBzz1-D1
# Description: as §1
# SpBzz1-D2 = molecular target: SpBzz1-D2
# Description: as §1
# SpCyk3 = molecular target: SpCyk3
# Description: as §1
# SpHof1 = molecular target: SpHof1
# Description: as §1
# SpHof1-2 = molecular target: SpHof1-2
# Description: as §1
# SpHof1-3 = molecular target: SpHof1-3
# Description: as §1
# SpHse1 = molecular target: SpHse1
# Description: as §1
# SpLsb1 = molecular target: SpLsb1
# Description: as §1
# SpLsb4 = molecular target: SpLsb4
# Description: as §1
# SpMyo1 = molecular target: SpMyo1
# Description: as §1
# SpNbp2 = molecular target: SpNbp2
# Description: as §1
# SpPex13 = molecular target: SpPex13
# Description: as §1
# SpRvs167 = molecular target: SpRvs167
# Description: as §1
# SpSla1-D1-D2 = molecular target: SpSla1-D1-D2
# Description: as §1
# SpSla1-D3 = molecular target: SpSla1-D3
# Description: as §1
binder,measurement,setting,value
B1,SPOT peptide array binding signal intensity,AgAbp1,26.5
same,SPOT peptide array binding signal intensity,AgBbc1,56.5
same,SPOT peptide array binding signal intensity,AgBem1-D1,234
same,SPOT peptide array binding signal intensity,AgBzz1-D1,18.5
same,SPOT peptide array binding signal intensity,AgBzz1-D2,39
same,SPOT peptide array binding signal intensity,AgCyk3,≤ 0
same,SPOT peptide array binding signal intensity,AgFus1,88
same,SPOT peptide array binding signal intensity,AgHof1,56.8
same,SPOT peptide array binding signal intensity,AgHse1,138
same,SPOT peptide array binding signal intensity,AgLsb1,86.5
same,SPOT peptide array binding signal intensity,AgLsb4,14
same,SPOT peptide array binding signal intensity,AgMyo5,2
same,SPOT peptide array binding signal intensity,AgNbp2,15
same,SPOT peptide array binding signal intensity,AgRvs167,1.67
same,SPOT peptide array binding signal intensity,AgSho1,15.5
same,SPOT peptide array binding signal intensity,AgSla1-D1-D2,186
same,SPOT peptide array binding signal intensity,AgSla1-D3,3.5
same,SPOT peptide array binding signal intensity,CaAbp1-D1,316
same,SPOT peptide array binding signal intensity,CaAbp1-D2,153
same,SPOT peptide array binding signal intensity,CaBbc1,214
same,SPOT peptide array binding signal intensity,CaBem1-D1,65.5
same,SPOT peptide array binding signal intensity,CaBzz1-D1,195
same,SPOT peptide array binding signal intensity,CaBzz1-D2,206
same,SPOT peptide array binding signal intensity,CaCyk3,11
same,SPOT peptide array binding signal intensity,CaFus1,383
same,SPOT peptide array binding signal intensity,CaHof1,1
same,SPOT peptide array binding signal intensity,CaHse1,12.5
same,SPOT peptide array binding signal intensity,CaLsb1,4
same,SPOT peptide array binding signal intensity,CaLsb4,72.5
same,SPOT peptide array binding signal intensity,CaMyo5,20.5
same,SPOT peptide array binding signal intensity,CaNbp2,129
same,SPOT peptide array binding signal intensity,CaRvs167,42.3
same,SPOT peptide array binding signal intensity,CaRvs167-3,7.5
same,SPOT peptide array binding signal intensity,CaSho1,84.5
same,SPOT peptide array binding signal intensity,CaSla1-D1-D2,532
same,SPOT peptide array binding signal intensity,CaSla1-D3,352
same,SPOT peptide array binding signal intensity,ScAbp1,42
same,SPOT peptide array binding signal intensity,ScBbc1,22.2
same,SPOT peptide array binding signal intensity,ScBem1-D1,136
same,SPOT peptide array binding signal intensity,ScBzz1-D1,40
same,SPOT peptide array binding signal intensity,ScBzz1-D2,32
same,SPOT peptide array binding signal intensity,ScCyk3,24
same,SPOT peptide array binding signal intensity,ScFus1,68
same,SPOT peptide array binding signal intensity,ScHof1,≤ 0
same,SPOT peptide array binding signal intensity,ScHse1,388
same,SPOT peptide array binding signal intensity,ScLsb1,20.5
same,SPOT peptide array binding signal intensity,ScLsb2,1.5
same,SPOT peptide array binding signal intensity,ScLsb3,15.5
same,SPOT peptide array binding signal intensity,ScLsb4,≤ 0
same,SPOT peptide array binding signal intensity,ScMyo3,5
same,SPOT peptide array binding signal intensity,ScMyo5,7
same,SPOT peptide array binding signal intensity,ScNbp2,126
same,SPOT peptide array binding signal intensity,ScPex13,46
same,SPOT peptide array binding signal intensity,ScRvs167,40.2
same,SPOT peptide array binding signal intensity,ScSho1,304
same,SPOT peptide array binding signal intensity,ScSla1-D1-D2,526
same,SPOT peptide array binding signal intensity,ScSla1-D3,337
same,SPOT peptide array binding signal intensity,SpAbp1-D1,95
same,SPOT peptide array binding signal intensity,SpBbc1,3.5
same,SPOT peptide array binding signal intensity,SpBzz1-D1,311
same,SPOT peptide array binding signal intensity,SpBzz1-D2,≤ 0
same,SPOT peptide array binding signal intensity,SpCyk3,6
same,SPOT peptide array binding signal intensity,SpHof1,94.5
same,SPOT peptide array binding signal intensity,SpHof1-2,24
same,SPOT peptide array binding signal intensity,SpHof1-3,241
same,SPOT peptide array binding signal intensity,SpHse1,184
same,SPOT peptide array binding signal intensity,SpLsb1,5.5
same,SPOT peptide array binding signal intensity,SpLsb4,144
same,SPOT peptide array binding signal intensity,SpMyo1,9.5
same,SPOT peptide array binding signal intensity,SpNbp2,33
same,SPOT peptide array binding signal intensity,SpPex13,162
same,SPOT peptide array binding signal intensity,SpRvs167,17.3
same,SPOT peptide array binding signal intensity,SpSla1-D1-D2,8
same,SPOT peptide array binding signal intensity,SpSla1-D3,68
B2,SPOT peptide array binding signal intensity,CaNbp2,284
same,SPOT peptide array binding signal intensity,CaRvs167,31.7
same,SPOT peptide array binding signal intensity,CaRvs167-3,24
same,SPOT peptide array binding signal intensity,CaSho1,93.5
same,SPOT peptide array binding signal intensity,CaSla1-D1-D2,10.5
same,SPOT peptide array binding signal intensity,CaSla1-D3,≤ 0
same,SPOT peptide array binding signal intensity,ScAbp1,296
same,SPOT peptide array binding signal intensity,ScBbc1,≤ 0
same,SPOT peptide array binding signal intensity,ScBem1-D1,10
same,SPOT peptide array binding signal intensity,ScBzz1-D1,12
same,SPOT peptide array binding signal intensity,ScBzz1-D2,≤ 0
same,SPOT peptide array binding signal intensity,ScCyk3,33
same,SPOT peptide array binding signal intensity,ScFus1,149
same,SPOT peptide array binding signal intensity,ScHof1,≤ 0
same,SPOT peptide array binding signal intensity,ScHse1,2660
same,SPOT peptide array binding signal intensity,ScLsb1,2.5
same,SPOT peptide array binding signal intensity,ScLsb2,1
same,SPOT peptide array binding signal intensity,ScLsb3,76
same,SPOT peptide array binding signal intensity,ScLsb4,2
same,SPOT peptide array binding signal intensity,ScMyo3,0.25
same,SPOT peptide array binding signal intensity,ScMyo5,≤ 0
same,SPOT peptide array binding signal intensity,ScNbp2,46
same,SPOT peptide array binding signal intensity,ScPex13,≤ 0
same,SPOT peptide array binding signal intensity,ScRvs167,2.5
same,SPOT peptide array binding signal intensity,ScSho1,368
same,SPOT peptide array binding signal intensity,ScSla1-D1-D2,39
same,SPOT peptide array binding signal intensity,ScSla1-D3,≤ 0
same,SPOT peptide array binding signal intensity,SpAbp1-D1,64.5
same,SPOT peptide array binding signal intensity,SpBbc1,0.75
same,SPOT peptide array binding signal intensity,SpBzz1-D1,64
same,SPOT peptide array binding signal intensity,SpBzz1-D2,≤ 0
same,SPOT peptide array binding signal intensity,SpCyk3,≤ 0
same,SPOT peptide array binding signal intensity,SpHof1,48.8
same,SPOT peptide array binding signal intensity,SpHof1-2,≤ 0
same,SPOT peptide array binding signal intensity,SpHof1-3,699
same,SPOT peptide array binding signal intensity,SpHse1,1400
same,SPOT peptide array binding signal intensity,SpLsb1,1
same,SPOT peptide array binding signal intensity,SpLsb4,3.5
same,SPOT peptide array binding signal intensity,SpMyo1,≤ 0
same,SPOT peptide array binding signal intensity,SpNbp2,58
same,SPOT peptide array binding signal intensity,SpPex13,≤ 0
same,SPOT peptide array binding signal intensity,SpRvs167,1.33
same,SPOT peptide array binding signal intensity,SpSla1-D1-D2,2
same,SPOT peptide array binding signal intensity,SpSla1-D3,≤ 0
